Several values for one entry are separate records, joined by “and”; a condition that tells them apart may be missing. Equal entries are not always repeated. Records with an inconclusive call do not appear. Where a call stands in place of a potency, no number is given. More than one record can exist for a structure, and the calls need not agree. Activity calls are given as the source filed them. Calls come from the whole dose curve; as a rule, active = well fitted cell-killing curve with a large enough effect; inconclusive = small, poorly fitted or top-dose-only effect, or effect the other way; inactive = no such curve, though single readings can be large or run the other way.
test: Viability qHTS for spleen associated tyrosine kinase inhibitor (SYKi) drug resistant MV4-11 cells (AID 1963824); details: SYKi-resistant MV4-11 viability, CellTiter-Glo, 72 h; series mostly up to 45 µM; note: nearly all actives have a fitted effect of over 35% in size
Source text: Department of Medicine, Hematology/Oncology
University Hospital Frankfurt, Germany.
Trials have shown promising clinical activity of the selective SYK inhibitor entospletinib in patients with high expressing HOXA9/MEIS1 acute leukemias. As the development of resistance mechanisms is a common problem in the use of targeted drugs, we performed a chemical library screen to identify drug sensitivities in SYK inhibitor resistant AML cells. […] Glucocorticoids are potent immunosuppressants which work in part by inhibiting the transcription of cytokine genes.
Described herein is a viability screen to look for activity in the SYK inhibitor drug resistant cell line against four NCATS compound libraries (MIPE 5.0, NPC, NPACT, and Kinase) totaling 11372 compounds. Active hits were reacquired for confirmation and further secondary assay testing.
SEQUENCE No. (e.g., 1, 2, 3, etc.); […] (e.g., Cells, Incubation, Reagent, etc.); VALUE; DESCRIPTION.
1; Media; 2uL; white, solid-bottom Corning assay plate.
2; Compounds; 23nL; Echo acoustic dispenser.
3; Cell; 5uL; 500 cells per well.
4: Incubation; 72hr; 37 C, 5% CO2, 95% humidity.
5; Reagent; 3uL; CellTiter-Glo reagent (Promega).
6; Incubation; 10min; room temperature.
7; Detection; Luminescence; ViewLux plate reader (PerkinElmer).
NOTES (numbers refer to Sequence numbers above
1. Quantitative high-throughput screening (qHTS) of small molecule compounds was conducted on drug resistant SYKi MV4-11 cell line.
2. Twenty-three nanoliter of small molecule compounds were added to each assay plates using the Echo acoustic dispenser (Beckman Coulter).
3. Cells were seeded into the assay plates at a final density of 500 cells in 5uL of media per well using the Multidrop Combi dispenser.
4. Plates were covered with stainless steel gasketed lids and incubated for 72 hours at standard cell culture conditions.
5. Viability was assessed by adding 3uL of CellTiter-Glo detection reagent (Promega).
6. Plates were covered with gasket lids and incubated for 10 minutes at room temperature.
7. Luminescence was measured on a ViewLux plate reader (PerkinElmer).
Potency is the fitted concentration of half-maximal effect.

Structure (SMILES) | Potency | viability, % of control
CC(C)Oc1ccc(-c2nc(-c3cccc4c3CCC4NCCC(=O)O)no2)cc1C#N (stereo not given) | inactive | –
CN(C)c1cc(NC(=O)CNC(C)(C)C)c(O)c2c1C[C@H]1C[C@H]3[C@H](N(C)C)C(=O)C(C(N)=O)=C(O)[C@]3(O)C(=O)C1=C2O | inactive | –
COC(=O)Nc1ccc(-c2nc(N3CCOCC3)c3cnn(C4CCN(Cc5cccnc5)CC4)c3n2)cc1 | 0.58 µM (active) | –
Cc1ccc(S(=O)(=O)NC(=O)NC2CCCCC2)cc1 | inactive | –
NS(=O)(=O)c1cc(C2(O)NC(=O)c3ccccc32)ccc1Cl (stereo not given) | inactive | –
COc1ccnc2[nH]cc(C(=O)C(=O)N3CCN(C(=O)c4ccccc4)C[C@H]3C)c12 | inactive | –
CC[C@H]1OC(=O)[C@](C)(F)C(=O)[C@H](C)[C@@H](O[C@@H]2O[C@H](C)C[C@H](N(C)C)[C@H]2O)[C@](C)(OC)C[C@@H](C)C(=O)[C@@H](C)[C@H]2N(CCCCn3cc(-c4cccc(N)c4)nn3)C(=O)O[C@]12C | 10.3 µM (active) | –
O=C(NCc1ccccc1)[C@H](Cc1ccccc1)NC(=O)[C@H]1O[C@@H]1C(=O)NCCc1ccc(O)cc1 | 13.2 µM (active) | –
CC1CCC2(C)C(CC(O)C(O)C23CO3)C1(C)CCC1=CC(O)OC1=O (stereo not given) | inactive | –
Nc1ccc(-c2ccnc(NCCCNC(=O)c3c(Cl)cccc3Cl)n2)cc1 | 1.3 µM (active) | –
Cc1nc2n(c(=O)c1CCN1CCC(c3noc4cc(F)ccc34)CC1)CCCC2 | inactive | –
CCCc1cc(C)[nH]c(=O)c1CNC(=O)c1cc(-c2ccc(N3CCN(C(C)C)CC3)nc2)cc2c1cnn2C(C)C | 8.2 µM (active) and 8.33 µM (active) | –
CC(C)n1nc(-c2ccc3oc(N)nc3c2)c2c(N)ncnc21 | 73.1 nM (active) and 46.8 nM (active) | –
COc1ccc(-c2c(C)nn3c(NCCN4CCOCC4)cc(C)nc23)cc1OC | 9.2 µM (active) | –
C=CCCCCCCCCC(=O)O | inactive | –
COC1=CC(=O)O[C@@H](/C=C/c2ccccc2)[C@@H]1O | inactive | –
OC(CCN1CCCCC1)(c1ccccc1)C1CC2C=CC1C2 (stereo not given) | inactive and 16.6 µM (active) | –
O=C(OCc1ccccc1O[C@@H]1O[C@H](CO)[C@@H](O)[C@H](O)[C@H]1O)C1(O)C=CCCC1O (stereo not given in full) | inactive | –
Oc1ccc([C@@H]2Oc3ccc(O)cc3[C@@H]3CCC[C@@H]32)cc1 | 4.61 µM (active) | –
COc1c(O)cc2c(c1O)C(=O)O[C@H](C)[C@H]2O | inactive | –

Structure (SMILES) | Potency | viability, % of control
C=CC(=O)Nc1cc(Nc2nccc(-c3c[nH]c4ccccc34)n2)c(OC)cc1N(C)CCN(C)C | 0.58 µM (active) | –
CN(C)c1ccc(C(=C2C=CC(=[N+](C)C)C=C2)c2ccc(N(C)C)cc2)cc1 | 0.372 µM (active) | –
C[C@@H]1O[C@@H](O[C@H]2[C@H](O[C@H]3[C@H](O[C@H]4CC[C@@]5(C=O)C(CC[C@]6(C)C5CC=C5C7CC(C)(C)C[C@@H](O)[C@]7(C)CC[C@]56C)C4(C)C)O[C@H](C(=O)O)[C@@H](O)[C@@H]3O)OC[C@@H](O)[C@@H]2O)[C@H](O)[C@H](O)[C@H]1O (stereo not given in full) | – | 103% [at 9.25 µM] (inactive)
C[C@@H]1O[C@@H](O[C@H]2[C@H](OC(=O)[C@]34CCC(C)(C)C[C@H]3C3=CCC5[C@@]6(C)C[C@@H](O)[C@@H](O[C@@H]7O[C@H](CO)[C@@H](O)[C@H](O)[C@H]7O)[C@@](C)(CO)C6[C@H](O)C[C@@]5(C)[C@]3(C)CC4)OC[C@H](O)[C@@H]2O)[C@H](O)[C@H](O[C@@H]2OC[C@](O)(CO)[C@H]2O)[C@H]1O[C@@H]1OC[C@@H](O)[C@H](O[C@H]2O[C@H](C)[C@@H](O)[C@H](O)[C@@H]2O)[C@H]1O (stereo not given in full) | – | 86.5% [at 9.25 µM] (inactive)
COc1cc2c(Oc3ccc(NC(=O)C4(C(=O)Nc5ccc(F)cc5)CC4)cc3F)ccnc2cc1OCCCN1CCOCC1 | 0.0037 µM (active) | –
COc1c(C)c(OCC(O)C(C)(C)O)cc2c1CNC2=O (stereo not given) | inactive | –
CC/C(=C(\c1ccc(O)cc1)c1ccc(OCCNC)cc1)c1ccccc1 | inactive | –
CNC(=O)c1c(I)c(NC(=O)CCCCC(=O)Nc2c(I)c(C(=O)O)c(I)c(C(=O)NC)c2I)c(I)c(C(=O)O)c1I | inactive | –
C=C[C@@]1(C)CC(=O)C2[C@](C)(O1)[C@@H](OC(C)=O)[C@@H](O)[C@H]1C(C)(C)CCC[C@]21C (stereo not given in full) | – | 89.7% [at 9.25 µM] (inactive)
CCCCCCCCCCC(CO)CCCCCCCC (stereo not given) | inactive | –
CC(=O)O[C@@H]1[C@@H](O)[C@H](C)O[C@@H](O[C@H]2[C@@H]3C=CO[C@@H](O[C@@H]4O[C@H](CO)[C@@H](O)[C@H](O)[C@H]4OC(C)=O)[C@@H]3[C@@]3(CO)O[C@@H]23)[C@@H]1OC(=O)/C=C/c1ccc(O)cc1 | inactive | –
Nc1ccc(-n2nc(C(F)(F)F)cc2C(F)(F)F)cc1 | inactive | –
C=CC(=O)N1CCC[C@H](n2c(=O)n(-c3ccc(Oc4ccccc4)cc3)c3c(N)ncnc32)C1 | 1.66 µM (active) | –
Cc1c(C)c2c(c(C)c1OC(=O)c1cccnc1)CC[C@@](C)(CCC[C@H](C)CCC[C@H](C)CCCC(C)C)O2 | inactive | –
C=CC(C)(C)c1[nH]c2cc3c(cc2c1CC1NC(=O)C2CCCN2C1=O)C=CC(C)(C)O3 (stereo not given) | inactive | –
CC(=O)Oc1cc(C(C)C)c(OCCN(C)C)cc1C | inactive | –
NC1(c2ccc(-c3nc4ccn5c(=O)[nH]nc5c4cc3-c3ccccc3)cc2)CCC1 | 11.9 µM (active) and 8.2 µM (active) and 5.9 µM (active) | –
C=C1[C@H](OC(C)=O)[C@H]2[C@@H](OC(C)=O)[C@](C)(OC(C)=O)C[C@]2(OC(C)=O)C(=O)[C@H](C)/C=C/C(C)(C)C(=O)[C@H](OC(=O)C(C)CC)[C@H]1OC(C)=O (stereo not given in full) | inactive | –
CC1(C)OC(=O)Nc2ccc(Br)cc21 | inactive | –
CC[C@@]1(O)C(=O)OCc2c1cc1n(c2=O)Cc2c-1nc1ccccc1c2/C=N/OC(C)(C)C | 0.006 µM (active) | –
